# According to PMC11062922 (Nature Chemical Biology, 2023):
# Like-named read-outs stand apart in the source and are kept apart here.
# Experiments:
# [1] = system: AAK1; set-up: species or system human, MV4-11 + K-562 + COLO205 + SK-N-BE2 + OVCAR-8; details: read-out: apparent Kd, n = 1
# [2] = system: BMP2K; set-up: species or system human, MV4-11 + K-562 + COLO205 + SK-N-BE2 + OVCAR-8; details: read-out: apparent Kd, n = 1
# [3] = target: Q6ZSR9 (human, UniProt Q6ZSR9); set-up: species or system MV4-11 + K-562 + COLO205 + SK-N-BE2 + OVCAR-8; details: read-out: apparent Kd, n = 1
# Q6ZSR9, sequence (Q6ZSR9 whole entry, looked up): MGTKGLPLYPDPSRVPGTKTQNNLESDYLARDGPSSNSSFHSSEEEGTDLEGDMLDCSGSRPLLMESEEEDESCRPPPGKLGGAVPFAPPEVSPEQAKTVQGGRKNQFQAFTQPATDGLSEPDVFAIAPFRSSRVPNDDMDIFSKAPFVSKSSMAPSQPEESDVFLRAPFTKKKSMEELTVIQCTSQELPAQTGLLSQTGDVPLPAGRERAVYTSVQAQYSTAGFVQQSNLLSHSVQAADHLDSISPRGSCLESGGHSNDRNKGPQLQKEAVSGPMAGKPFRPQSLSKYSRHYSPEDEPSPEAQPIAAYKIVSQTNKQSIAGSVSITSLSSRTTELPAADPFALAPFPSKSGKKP
# [4] = system: CSNK2A1;CSNK2A3; set-up: species or system human, MV4-11 + K-562 + COLO205 + SK-N-BE2 + OVCAR-8; details: read-out: apparent Kd, n = 1
# [5] = system: CSNK2A2; set-up: species or system human, MV4-11 + K-562 + COLO205 + SK-N-BE2 + OVCAR-8; details: read-out: apparent Kd, n = 1
# [6] = system: FLT3; set-up: species or system human, MV4-11 + K-562 + COLO205 + SK-N-BE2 + OVCAR-8; details: read-out: apparent Kd, compound concentrations: 100 nM and 1000 nM (sheet 'Samples'), n = 1
# [7] = system: FLT4; set-up: species or system human, MV4-11 + K-562 + COLO205 + SK-N-BE2 + OVCAR-8; details: read-out: apparent Kd, n = 1
# [8] = system: GAK; set-up: species or system human, MV4-11 + K-562 + COLO205 + SK-N-BE2 + OVCAR-8; details: read-out: apparent Kd, n = 1
# [9] = system: GSK3A; set-up: species or system human, MV4-11 + K-562 + COLO205 + SK-N-BE2 + OVCAR-8; details: read-out: apparent Kd, n = 1
# [10] = system: GSK3B; set-up: species or system human, MV4-11 + K-562 + COLO205 + SK-N-BE2 + OVCAR-8; details: read-out: apparent Kd, n = 1
# [11] = system: MELK; set-up: species or system human, MV4-11 + K-562 + COLO205 + SK-N-BE2 + OVCAR-8; details: read-out: apparent Kd, compound concentrations: 100 nM and 1000 nM (sheet 'Samples'), n = 1
# [12] = system: MYLK3; set-up: species or system human, MV4-11 + K-562 + COLO205 + SK-N-BE2 + OVCAR-8; details: read-out: apparent Kd, compound concentrations: 100 nM and 1000 nM (sheet 'Samples'), n = 1
# [13] = system: NUAK1; set-up: species or system human, MV4-11 + K-562 + COLO205 + SK-N-BE2 + OVCAR-8; details: read-out: apparent Kd, compound concentrations: 100 nM and 1000 nM (sheet 'Samples'), n = 1
# [14] = system: PAK4; set-up: species or system human, MV4-11 + K-562 + COLO205 + SK-N-BE2 + OVCAR-8; details: read-out: apparent Kd, n = 1
# [15] = system: PRKD2; set-up: species or system human, MV4-11 + K-562 + COLO205 + SK-N-BE2 + OVCAR-8; details: read-out: apparent Kd, compound concentrations: 100 nM and 1000 nM (sheet 'Samples'), n = 1
# [16] = system: RET; set-up: species or system human, MV4-11 + K-562 + COLO205 + SK-N-BE2 + OVCAR-8; details: read-out: apparent Kd, n = 1
# [17] = system: CLK1; set-up: species or system human, MV4-11 + K-562 + COLO205 + SK-N-BE2 + OVCAR-8; details: read-out: apparent Kd, n = 1
# [18] = system: CLK4; set-up: species or system human, MV4-11 + K-562 + COLO205 + SK-N-BE2 + OVCAR-8; details: read-out: apparent Kd, compound concentrations: 100 nM and 1000 nM (sheet 'Samples'), n = 1
# [19] = system: DYRK1A; set-up: species or system human, MV4-11 + K-562 + COLO205 + SK-N-BE2 + OVCAR-8; details: read-out: apparent Kd; compound concentrations: 100 nM and 1000 nM (sheet 'Samples'), CATDS: 7.5630271191524906E-2; n = 1
# [20] = system: CDKL5; set-up: species or system human, MV4-11 + K-562 + COLO205 + SK-N-BE2 + OVCAR-8; details: read-out: apparent Kd; compound concentrations: 100 nM and 1000 nM (sheet 'Samples'), CATDS: 0.34989836845243499; n = 1
# [21] = compound concentrations:100 nM and 1000 nM (sheet 'Samples')
compound,measurement,setting,value
Cc1cc(-c2ccnc(Nc3cccc(C#N)c3)n2)cc(C)c1O [GSK1440913A],potency estimated from few doses,"[1]; compound concentrations: 100 nM and 1000 nM (sheet 'Samples'), CATDS: 0.22953291556049499",0.12 µM
same,potency estimated from few doses,"[2]; compound concentrations: 100 nM and 1000 nM (sheet 'Samples'), CATDS: 0.10539472264710199",0.564 µM
same,potency estimated from few doses,"[3]; compound concentrations: 100 nM and 1000 nM (sheet 'Samples'), CATDS: 0.240078758272596",0.111 µM
FC(F)(F)c1ccc(-c2ncn(CCCN3CCOCC3)c2-c2ccncc2)cc1 [SB-217780],potency estimated from few doses,"[1]; compound concentrations: 100 nM and 1000 nM (sheet 'Samples'), CATDS: 0.194449602003399",1.89 µM
O=C(O)C(F)(F)F.O=C(O)C(F)(F)F.O=c1[nH]ccc2nc(N[C@@H]3CCCNC3)nc(Nc3ccc(S(=O)(=O)N4CCOCC4)cc3)c12.O=c1[nH]ccc2nc(N[C@@H]3CCCNC3)nc(Nc3ccc(S(=O)(=O)N4CCOCC4)cc3)c12 [GSK2177277A],potency estimated from few doses,"[1]; compound concentrations: 100 nM and 1000 nM (sheet 'Samples'), CATDS: 1.8142496176493599E-2",0.0641 µM
same,potency estimated from few doses,"[2]; compound concentrations: 100 nM and 1000 nM (sheet 'Samples'), CATDS: 3.1293832570600401E-2",0.0236 µM
same,potency estimated from few doses,"[4]; compound concentrations: 100 nM and 1000 nM (sheet 'Samples'), CATDS: 9.7881749935300605E-3",0.292 µM
same,potency estimated from few doses,"[5]; compound concentrations: 100 nM and 1000 nM (sheet 'Samples'), CATDS: 1.40967137709553E-2",0.111 µM
same,potency estimated from few doses,[6]; CATDS: 9.0751024069003396E-3,0.37 µM
same,potency estimated from few doses,"[7]; compound concentrations: 100 nM and 1000 nM (sheet 'Samples'), CATDS: 8.0407033957096193E-3",0.563 µM
same,potency estimated from few doses,"[8]; compound concentrations: 100 nM and 1000 nM (sheet 'Samples'), CATDS: 7.9677595893025404E-3",0.583 µM
same,potency estimated from few doses,"[9]; compound concentrations: 100 nM and 1000 nM (sheet 'Samples'), CATDS: 2.6961640495366201E-2",0.0304 µM
same,potency estimated from few doses,"[10]; compound concentrations: 100 nM and 1000 nM (sheet 'Samples'), CATDS: 2.05762593754709E-2",0.0498 µM
same,potency estimated from few doses,[11]; CATDS: 1.3446305906565099E-2,0.125 µM
same,potency estimated from few doses,[12]; CATDS: 7.6821350503620796E-3,0.67 µM
same,potency estimated from few doses,[13]; CATDS: 0.191214314920645,0.00202 µM
same,potency estimated from few doses,"[14]; compound concentrations: 100 nM and 1000 nM (sheet 'Samples'), CATDS: 1.6910585220633E-2",0.0742 µM
same,potency estimated from few doses,[15]; CATDS: 1.40829388038229E-2,0.112 µM
same,potency estimated from few doses,"[3]; compound concentrations: 100 nM and 1000 nM (sheet 'Samples'), CATDS: 1.64498976329738E-2",0.0787 µM
same,potency estimated from few doses,"[16]; compound concentrations: 100 nM and 1000 nM (sheet 'Samples'), CATDS: 2.8395704553292499E-2",0.0278 µM
c1ccc(-c2n[nH]cc2Nc2ccnc3ccccc23)nc1 [GW694077X],potency estimated from few doses,"[1]; compound concentrations: 100 nM and 1000 nM (sheet 'Samples'), CATDS: 0.15981280907647699",0.0229 µM
same,potency estimated from few doses,"[2]; compound concentrations: 100 nM and 1000 nM (sheet 'Samples'), CATDS: 0.12898106830803699",0.0316 µM
same,potency estimated from few doses,"[17]; compound concentrations: 100 nM and 1000 nM (sheet 'Samples'), CATDS: 6.3259021647505201E-2",0.116 µM
same,potency estimated from few doses,[18]; CATDS: 2.8276062957920199E-2,0.948 µM
same,potency estimated from few doses,"[4]; compound concentrations: 100 nM and 1000 nM (sheet 'Samples'), CATDS: 2.9027112719044901E-2",0.87 µM
same,potency estimated from few doses,"[5]; compound concentrations: 100 nM and 1000 nM (sheet 'Samples'), CATDS: 2.7289326995804501E-2",1.07 µM
same,potency estimated from few doses,[19],0.0803 µM
same,potency estimated from few doses,"[8]; compound concentrations: 100 nM and 1000 nM (sheet 'Samples'), CATDS: 2.8408815024035201E-2",0.933 µM
same,potency estimated from few doses,[11]; CATDS: 2.6674495002574999E-2,1.15 µM
same,potency estimated from few doses,[15]; CATDS: 7.8874466930765497E-2,0.074 µM
same,potency estimated from few doses,"[3]; compound concentrations: 100 nM and 1000 nM (sheet 'Samples'), CATDS: 0.16373298432482",0.0221 µM
COC(=O)c1cccc(NC(=O)NC2CCN(c3ccnc(Nc4cc(OC)c(OC)c(OC)c4)n3)C2)c1 (stereo not drawn) [GSK1379767A],potency estimated from few doses,"[1]; compound concentrations: 100 nM and 1000 nM (sheet 'Samples'), CATDS: 0.10680715656565699",1.51 µM
CC(=O)N[C@@H](Cc1ccc(OP(=O)(O)O)cc1)C(=O)N[C@H]1CCC(=O)N2CCC[C@@H](C(=O)NCc3ccc(Cl)cc3)N2C1=O [RO0325308-000],potency estimated from few doses,[1]; [21],0.737 µM
same,potency estimated from few doses,[2]; [21],1.48 µM
same,potency estimated from few doses,[17]; [21],0.0604 µM
same,potency estimated from few doses,[4]; [21],1.43 µM
same,potency estimated from few doses,[5]; [21],1.78 µM
same,potency estimated from few doses,[7]; [21],0.0284 µM
same,potency estimated from few doses,[8]; [21],0.0594 µM
same,potency estimated from few doses,[9]; [21],0.059 µM
same,potency estimated from few doses,[10]; [21],0.0607 µM
same,potency estimated from few doses,[14]; [21],1.17 µM
same,potency estimated from few doses,[3]; [21],1.03 µM
same,potency estimated from few doses,[16]; [21],0.876 µM
COc1cc[nH]c1/C=C1\C(=O)Nc2ccc(F)c(C#CC3(O)CCNCC3)c21.Cl [RO0282986-001],potency estimated from few doses,"[1]; compound concentrations: 100 nM and 1000 nM (sheet 'Samples'), CATDS: 4.4387438114571E-2",0.0517 µM
same,potency estimated from few doses,"[2]; compound concentrations: 100 nM and 1000 nM (sheet 'Samples'), CATDS: 9.1500909624849303E-2",0.0178 µM
same,potency estimated from few doses,[20],0.00299 µM
same,potency estimated from few doses,"[17]; compound concentrations: 100 nM and 1000 nM (sheet 'Samples'), CATDS: 1.0356916336546E-2",1.16 µM
same,potency estimated from few doses,[18]; CATDS: 1.25074250244867E-2,0.634 µM
same,potency estimated from few doses,"[4]; compound concentrations: 100 nM and 1000 nM (sheet 'Samples'), CATDS: 1.42353528510114E-2",0.45 µM
same,potency estimated from few doses,"[5]; compound concentrations: 100 nM and 1000 nM (sheet 'Samples'), CATDS: 2.2066768869253801E-2",0.173 µM
same,potency estimated from few doses,[6]; CATDS: 4.9574860121956603E-2,0.0436 µM
same,potency estimated from few doses,"[7]; compound concentrations: 100 nM and 1000 nM (sheet 'Samples'), CATDS: 1.2160517778916E-2",0.687 µM
same,potency estimated from few doses,"[8]; compound concentrations: 100 nM and 1000 nM (sheet 'Samples'), CATDS: 1.5691521545656201E-2",0.356 µM
same,potency estimated from few doses,"[9]; compound concentrations: 100 nM and 1000 nM (sheet 'Samples'), CATDS: 1.8964305572366599E-2",0.235 µM
same,potency estimated from few doses,"[10]; compound concentrations: 100 nM and 1000 nM (sheet 'Samples'), CATDS: 1.5746210655388199E-2",0.353 µM
same,potency estimated from few doses,[11]; CATDS: 1.9967026123172499E-2,0.211 µM
same,potency estimated from few doses,[12]; CATDS: 1.54633184822493E-2,0.368 µM
same,potency estimated from few doses,[13]; CATDS: 4.1010981116741001E-2,0.0586 µM
same,potency estimated from few doses,"[14]; compound concentrations: 100 nM and 1000 nM (sheet 'Samples'), CATDS: 2.1447100630881601E-2",0.183 µM
same,potency estimated from few doses,[15]; CATDS: 2.5801010504162801E-2,0.129 µM
same,potency estimated from few doses,"[3]; compound concentrations: 100 nM and 1000 nM (sheet 'Samples'), CATDS: 3.8240338432775099E-2",0.0656 µM
same,potency estimated from few doses,"[16]; compound concentrations: 100 nM and 1000 nM (sheet 'Samples'), CATDS: 4.4247015083228598E-2",0.052 µM
